# In PubChem BioAssay (EPA / NIEHS):
# Inconclusive results are not listed. The source made the active and inactive calls. How the source made its calls, unless noted: active means hit-call score of the fitted dose curve at least 0.9, where 1 is the maximum; inconclusive means response in the unintended direction; inactive means score below 0.9.
# Assays:
# [1] = ATG_ERE_CIS: Attagene CIS-FACTORIAL HepG2 Assay for Estrogen Response Element (ERE) (AID 2282940; active means hit-call score of the fitted dose curve at least 0.9, where 1 is the maximum; inactive means score below 0.9); settings: HepG2 ERE cis-reporter, Attagene RNA transcript; actives raise or lower the signal
# Summary of the method: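 After 24 h compound treatment, RNA from transfected HepG2 cells was reverse-transcribed, reporter cDNA PCR-amplified, FAM-labelled, HpaI-cut and resolved by capillary electrophoresis. ERE-driven cis reporter transcripts reflect endogenous factors; gain or loss scored against DMSO.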
# [2] = target: Estrogen receptor (Homo sapiens) (UniProt P03372); assay: ATG_ERa_TRANS: Attagene TRANS-FACTORIAL HepG2 Assay for human Estrogen Receptor alpha (ERa) (AID 2282970); settings: HepG2 Attagene TRANS ERa GAL4 reporter, mRNA
# Summary of the method: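 Multiplexed cell-based reporter format in HepG2: chimeric ERa-Gal4 protein drives GAL4-UAS reporter transcription. Fluorescent reporter mRNA quantified by capillary electrophoresis 24 hours after dosing; endpoint fitted as signal gain against DMSO.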
# [3] = target: human Retinoic Acid Receptor gamma (RARg), RARG (gene 5916) (UniProt P13631); assay: ATG_RARg_TRANS: Attagene TRANS-FACTORIAL HepG2 Assay for human Retinoic Acid Receptor gamma (RARg) (AID 2283009)
# Summary of the method: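 HepG2 cells transiently transfected with multiplexed reporter units expressing chimeric RARg-GAL4 and GAL4-UAS-driven reporters; 24 h compound exposure. Reporter mRNA quantified by RT-PCR with fluorescent labelling and capillary electrophoresis; gain-of-signal fitted relative to DMSO baseline.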
# [4] = target: Steroid hormone receptor ERR1 (Homo sapiens) (UniProt P11474); assay: ATG_ERRa_TRANS: Attagene TRANS-FACTORIAL HepG2 Assay for human Estrogen-Related Receptor alpha (ERRa) (AID 2282971); settings: HepG2 Attagene TRANS reporter, ERRa transactivation
# Summary of the method: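 Signal gain relative to DMSO for an ERRa-Gal4 chimeric receptor, read as reporter mRNA by RT-PCR/capillary electrophoresis. Human HepG2 liver cells, transient multiplex reporter transfection, 24 h chemical exposure.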
# [5] = ATG_M_19_TRANS: Attagene TRANS-FACTORIAL HepG2 Assay for M19 Transcription Factor (Internal Marker) (AID 2282974); settings: HepG2 Attagene TRANS-FACTORIAL M19 internal marker reporter
# Summary of the method: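 24 h chemical exposure of transiently transfected HepG2 (MRTU library). RNA → oligo(dT) RT → PCR → 6-FAM labelling → HpaI cut → CE fluorescence. Positive-direction fit vs DMSO baseline; background internal-marker readout.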
# [6] = target: Bile acid receptor (Homo sapiens) (UniProt Q96RI1); assay: ATG_FXR_TRANS: Attagene TRANS-FACTORIAL HepG2 Assay for Farnesoid X Receptor (FXR) (AID 2282979); settings: HepG2 Attagene TRANS FXR-GAL4 reporter transcription;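 further: hits raise reporter mRNA above DMSO so AC50 marks FXR activation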
# Summary of the method: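 After 24 h chemical treatment of transfected HepG2 cells, GAL4-UAS reporter transcripts driven by an exogenous FXR-GAL4 fusion were measured by RT-PCR and capillary electrophoresis. Increases over DMSO were fitted.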
# [7] = target: Estrogen-related receptor gamma (Homo sapiens) (UniProt P62508); assay: ATG_ERRg_TRANS: Attagene TRANS-FACTORIAL HepG2 Assay for human Estrogen-Related Receptor gamma (ERRg) (AID 2282977); settings: HepG2 Attagene TRANS reporter, ERRg transactivation;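 further: hits increase reporter signal over DMSO so potencies reflect activators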
# Summary of the method: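 HepG2 cells transiently transfected with multiplexed GAL4-UAS reporter units and chimeric NR-Gal4 constructs were exposed to test chemicals for 24 h. Reporter mRNA was measured by RT-PCR, 6-FAM primer extension, HpaI digestion and capillary electrophoresis; gain-of-signal versus DMSO.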
# [8] = target: human Peroxisome Proliferator-activated Receptor delta (PPARd), PPARD (gene 5467) (UniProt Q03181); assay: ATG_PPARd_TRANS: Attagene TRANS-FACTORIAL HepG2 Assay for human Peroxisome Proliferator-activated Receptor delta (PPARd) (AID 2283002)
# Summary of the method: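 Multiplexed trans-activation format: HepG2 liver cells expressing exogenous NR-Gal4 chimeras and GAL4-UAS reporters were exposed for 24 h. Reporter mRNA was detected by RT-PCR with capillary electrophoresis fluorescence; activity fitted as gain of signal relative to DMSO.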
# [9] = target: human Retinoic Acid Receptor beta (RARb), RARB (gene 5915) (UniProt P10826); assay: ATG_RARb_TRANS: Attagene TRANS-FACTORIAL HepG2 Assay for human Retinoic Acid Receptor beta (AID 2283004)
# Summary of the method: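 Fluorescent capillary-electrophoresis detection of GAL4-UAS reporter mRNA defines the endpoint, with induction over DMSO-treated wells scored as activity. Transiently transfected human hepatoma HepG2 cells expressing exogenous NR–Gal4 proteins are exposed to test chemicals for 24 h.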
# [10] = target: Retinoic acid receptor alpha (Homo sapiens) (UniProt P10276); assay: ATG_RARa_TRANS: Attagene TRANS-FACTORIAL HepG2 Assay for human Retinoic Acid Receptor alpha (RARa) (AID 2283005)
# Summary of the method: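 HepG2 cells transiently transfected with multiple reporter units expressing chimeric RARα-GAL4 fusion, with GAL4-UAS-driven reporters. After 24 h compound exposure, reporter mRNA induction quantified by RT-PCR and capillary electrophoresis with fluorescent labeling; gain-of-signal fitted relative to DMSO control.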
# [11] = target: Estrogen receptor beta (Homo sapiens) (UniProt Q92731); assay: OT_ER_ERbERb_0480: Odyssey Thera (OT) 8-hour HEK293T Protein-Complementation Assay for Estrogen Receptor-beta/-beta Homodimer (AID 2283357);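 further: active means signal gain over DMSO baseline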
# Summary of the method: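 Readout: increase in mean fluorescence intensity (nucleus for agonists; nucleus plus cytoplasm for antagonists) relative to DMSO, from a reporter-fragment complementation of human ER-beta LBD homodimer in HEK293T cells dosed 8 hours.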
# [12] = target: Estrogen receptor beta (Homo sapiens) (UniProt Q92731); assay: OT_ER_ERbERb_1440: Odyssey Thera (OT) 24-hour HEK293T Protein-Complementation Assay for Estrogen Receptor-beta/-beta Homodimer (AID 2283380);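 further: fluorescence gain from ER beta LBD homodimer complementation read by laser scanning cytometry; scored as signal increase over DMSO baseline for both agonists and antagonists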
# Summary of the method: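 HEK293T cells stably expressing human ER-beta LBD (aa 310-547) PCA homodimer pair, dosed 24 h; formaldehyde-fixed, Draq5-stained. Readout: increase in nuclear (agonist) or nuclear plus cytoplasmic (antagonist) fluorescence intensity versus DMSO, gain-of-signal fitting.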
# [13] = target: Peroxisome proliferator-activated receptor gamma (Homo sapiens) (UniProt P37231); assay: OT_PPARg_PPARgSRC1_0480: Odyssey Thera (OT) 8-hour Protein-Complementation Assay for Peroxisome Proliferator-activated Receptor Gamma / SRC-1 Co-activator (AID 2283387);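 further: nuclear to cytoplasmic split Venus YFP fluorescence ratio reporting PPARg SRC-1 interaction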
# Summary of the method: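 Protein-fragment complementation of split Venus YFP reports PPARg/SRC-1 interaction in HEK293T (transfected 48 h before treatment), exposed 8 h. Readout: N/C fluorescence ratio at 488 nm from imaging, Draq5 for segmentation, positive fit relative to DMSO.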
# [14] = target: Peroxisome proliferator-activated receptor gamma (Homo sapiens) (UniProt P37231); assay: OT_PPARg_PPARgSRC1_1440: Odyssey Thera (OT) 24-hour Protein-Complementation Assay for Peroxisome Proliferator-activated Receptor Gamma/ SRC-1 Co-activator (AID 2283388);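 further: nuclear to cytoplasmic ratio of reconstituted Venus YFP fluorescence in fixed imaged cells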
# Summary of the method: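 Cells carrying the PPARg/SRC-1 fragment-complementation reporter receive compound for 24 hours, are fixed and counterstained with Draq5, then imaged. Increased nuclear relative to cytoplasmic YFP fluorescence above DMSO baseline indicates binding activity.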
# [15] = ACEA_AR_antagonist_AUC_viability: ACEA Biosciences xCELLigence Real-Time Cell Analysis on Androgen Receptor Antagonism for Viability (AID 2283776);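 further: 22Rv1 human prostate cancer cells growing on impedance electrode plates; area under impedance growth curve at 80 h after dosing as viability; hits lower the growth signal relative to DMSO meaning cytotoxicity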
# Summary of the method: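 Impedance read-out (RT-CES): area under growth curve at 80 h post-dose, loss of signal scored vs DMSO baseline. 22Rv1 cells; 8-pt 1:4 series, top 100 uM final, ≤0.5% DMSO; biological duplicate.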
# [16] = read-out: Pselectin, SELP (gene 6403); assay: BSK_4H_Pselectin: BioMAP Diversity Plus: 4H Assay for Pselectin Biomarker Activity (AID 2283026; active means hit-call score of the fitted dose curve at least 0.9, where 1 is the maximum; inactive means score below 0.9); settings: primary human endothelial cells (HUVEC); actives raise or lower the signal
# Summary of the method: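 Primary human umbilical vein endothelial cells were exposed to test chemical for 24 h, then cell-surface P-selectin was quantified by ELISA. Activity was fitted bidirectionally against DMSO as negative control and baseline.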
# [17] = target: Retinoic acid receptor RXR-alpha (Homo sapiens) (UniProt P19793); assay: OT_NURR1_NURR1RXRa_0480: Odyssey Thera (OT) 8-hour HEK293T Protein Complementation Assay for Nurr1/retinoid X receptor (RXR) (AID 2283385)
# Summary of the method: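 HEK293T cells expressing Nurr1 and RXRα fused to reporter fragments were dosed with compound for 8 hours. Complex formation was read as fluorescence intensity and analysed as gain of signal against DMSO as baseline.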
# [18] = target: Retinoic acid receptor RXR-alpha (Homo sapiens) (UniProt P19793); assay: OT_NURR1_NURR1RXRa_1440: Odyssey Thera (OT) 24-hour HEK293T Protein Complementation Assay for Nurr1/retinoid X receptor (RXR) (AID 2283386)
# Summary of the method: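 HEK293T cells were dosed with compound and read 24 h later by fluorescence intensity in a protein-fragment complementation format, where Nurr1–RXRα interaction reconstitutes a split reporter. Activity was fitted as gain of signal relative to DMSO baseline.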
# [19] = ACEA_AR_agonist_AUC_viability: ACEA Biosciences xCELLigence Real-Time Cell Analysis on Androgen Receptor Agonism for Viability (AID 2283775);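 on AC50: viability read 80 hours after compound addition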
# Summary of the method: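 Read-out is area under the impedance curve at 80 h post-dose in 22Rv1 cells, with DMSO as baseline and signal loss taken as reduced viability. Compounds ran in duplicate from 100 uM final.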
# [20] = CCTE_Harrill_HTTr_CellCount_MCF7: CCTE's Cell Proliferation Assessment for the High-Throughput Transcriptomics (HTTr) Platform, Harrill Lab (AID 2284012);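 further: cells exposed to compound for six hours; intended direction is loss of nuclei count meaning fewer cells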
# Summary of the method: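 MCF-7 cells were exposed for 6 h to an eight-point dilution series; Hoechst-labeled nuclei were counted by high content imaging. Curves were fitted bidirectionally against DMSO as negative control and baseline, with signal loss indicating reduced cell count.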
# Sequence of Bile acid receptor (Homo sapiens) (Q96RI1 whole entry, looked up, the tested form may be a part): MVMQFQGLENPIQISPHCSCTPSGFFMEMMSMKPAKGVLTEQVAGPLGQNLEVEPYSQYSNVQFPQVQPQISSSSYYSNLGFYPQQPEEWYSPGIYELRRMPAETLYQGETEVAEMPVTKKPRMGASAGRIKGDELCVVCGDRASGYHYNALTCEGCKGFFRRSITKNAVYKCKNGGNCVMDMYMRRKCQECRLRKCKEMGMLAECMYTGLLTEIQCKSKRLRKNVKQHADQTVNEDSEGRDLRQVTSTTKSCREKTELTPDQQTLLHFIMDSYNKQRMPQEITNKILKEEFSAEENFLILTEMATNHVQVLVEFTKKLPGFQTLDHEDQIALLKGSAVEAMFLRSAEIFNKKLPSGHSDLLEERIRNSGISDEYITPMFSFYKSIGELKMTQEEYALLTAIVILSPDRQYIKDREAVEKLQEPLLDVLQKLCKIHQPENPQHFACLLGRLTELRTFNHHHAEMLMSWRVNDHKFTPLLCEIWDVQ
# Sequence of human Peroxisome Proliferator-activated Receptor delta (PPARd), PPARD (gene 5467) (Q03181 whole entry, looked up, the tested form may be a part): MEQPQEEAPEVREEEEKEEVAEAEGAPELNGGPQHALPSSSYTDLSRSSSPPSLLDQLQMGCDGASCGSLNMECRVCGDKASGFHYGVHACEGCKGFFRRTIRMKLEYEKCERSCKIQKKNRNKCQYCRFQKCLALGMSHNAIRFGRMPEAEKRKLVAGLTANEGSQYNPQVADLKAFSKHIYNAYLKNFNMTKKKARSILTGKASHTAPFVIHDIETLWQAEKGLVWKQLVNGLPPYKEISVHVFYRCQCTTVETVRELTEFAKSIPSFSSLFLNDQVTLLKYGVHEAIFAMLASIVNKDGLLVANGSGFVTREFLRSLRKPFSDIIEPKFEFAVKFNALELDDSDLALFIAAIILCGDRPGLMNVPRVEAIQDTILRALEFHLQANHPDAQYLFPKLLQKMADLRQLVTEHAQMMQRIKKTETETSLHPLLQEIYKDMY
# Sequence of human Retinoic Acid Receptor gamma (RARg), RARG (gene 5916) (P13631 whole entry, looked up, the tested form may be a part): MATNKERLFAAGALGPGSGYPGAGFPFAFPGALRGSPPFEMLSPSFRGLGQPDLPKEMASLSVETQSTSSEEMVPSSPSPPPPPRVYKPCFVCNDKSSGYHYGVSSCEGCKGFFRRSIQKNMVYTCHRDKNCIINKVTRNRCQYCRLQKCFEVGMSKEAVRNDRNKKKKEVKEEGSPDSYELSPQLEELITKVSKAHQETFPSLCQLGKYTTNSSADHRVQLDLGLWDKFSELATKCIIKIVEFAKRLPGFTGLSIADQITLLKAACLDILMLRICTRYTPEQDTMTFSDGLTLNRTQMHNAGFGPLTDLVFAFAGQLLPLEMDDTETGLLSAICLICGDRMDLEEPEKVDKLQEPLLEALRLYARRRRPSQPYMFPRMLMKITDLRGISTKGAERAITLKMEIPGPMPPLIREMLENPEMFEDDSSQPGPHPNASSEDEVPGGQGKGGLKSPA
# Sequence of Retinoic acid receptor alpha (Homo sapiens) (P10276 whole entry, looked up, the tested form may be a part): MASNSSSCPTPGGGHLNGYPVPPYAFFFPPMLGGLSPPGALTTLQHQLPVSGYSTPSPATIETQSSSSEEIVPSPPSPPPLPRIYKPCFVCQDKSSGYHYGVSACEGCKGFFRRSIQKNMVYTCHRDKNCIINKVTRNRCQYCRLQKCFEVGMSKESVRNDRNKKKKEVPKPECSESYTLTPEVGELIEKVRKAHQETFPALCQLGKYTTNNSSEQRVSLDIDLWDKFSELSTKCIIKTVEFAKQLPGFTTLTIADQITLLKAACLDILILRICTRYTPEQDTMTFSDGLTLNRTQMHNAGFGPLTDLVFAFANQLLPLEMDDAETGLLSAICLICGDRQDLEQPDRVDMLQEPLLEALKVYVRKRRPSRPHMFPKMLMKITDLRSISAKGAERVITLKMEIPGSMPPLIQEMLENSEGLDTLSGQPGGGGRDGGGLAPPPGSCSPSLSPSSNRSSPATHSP
# Sequence of Steroid hormone receptor ERR1 (Homo sapiens) (P11474 whole entry, looked up, the tested form may be a part): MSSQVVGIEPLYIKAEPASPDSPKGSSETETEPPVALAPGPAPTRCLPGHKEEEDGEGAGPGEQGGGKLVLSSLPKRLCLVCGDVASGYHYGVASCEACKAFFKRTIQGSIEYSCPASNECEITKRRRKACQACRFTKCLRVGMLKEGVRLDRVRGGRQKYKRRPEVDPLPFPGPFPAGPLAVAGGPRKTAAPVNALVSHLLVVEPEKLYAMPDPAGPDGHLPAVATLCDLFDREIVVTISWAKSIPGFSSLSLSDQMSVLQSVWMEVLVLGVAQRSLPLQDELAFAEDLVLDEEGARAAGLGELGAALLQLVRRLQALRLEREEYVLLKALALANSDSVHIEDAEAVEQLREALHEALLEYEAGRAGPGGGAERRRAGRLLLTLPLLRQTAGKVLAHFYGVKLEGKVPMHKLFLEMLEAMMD
# Sequence of Peroxisome proliferator-activated receptor gamma (Homo sapiens) (P37231 whole entry, looked up, the tested form may be a part): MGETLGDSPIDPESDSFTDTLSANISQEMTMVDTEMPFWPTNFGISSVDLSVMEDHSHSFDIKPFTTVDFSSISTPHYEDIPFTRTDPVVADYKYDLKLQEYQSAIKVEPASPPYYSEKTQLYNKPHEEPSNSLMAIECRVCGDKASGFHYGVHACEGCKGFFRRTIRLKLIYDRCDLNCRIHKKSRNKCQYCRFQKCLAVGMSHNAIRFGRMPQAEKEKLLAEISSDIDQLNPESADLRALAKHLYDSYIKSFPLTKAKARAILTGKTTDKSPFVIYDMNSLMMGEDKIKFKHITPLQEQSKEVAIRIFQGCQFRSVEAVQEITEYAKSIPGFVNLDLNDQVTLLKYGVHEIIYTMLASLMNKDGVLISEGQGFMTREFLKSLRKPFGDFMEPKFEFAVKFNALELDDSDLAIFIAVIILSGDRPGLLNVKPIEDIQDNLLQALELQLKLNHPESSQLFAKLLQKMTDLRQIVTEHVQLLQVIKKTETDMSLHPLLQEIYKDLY
# Sequence of Estrogen receptor beta (Homo sapiens) (Q92731 whole entry, looked up, the tested form may be a part): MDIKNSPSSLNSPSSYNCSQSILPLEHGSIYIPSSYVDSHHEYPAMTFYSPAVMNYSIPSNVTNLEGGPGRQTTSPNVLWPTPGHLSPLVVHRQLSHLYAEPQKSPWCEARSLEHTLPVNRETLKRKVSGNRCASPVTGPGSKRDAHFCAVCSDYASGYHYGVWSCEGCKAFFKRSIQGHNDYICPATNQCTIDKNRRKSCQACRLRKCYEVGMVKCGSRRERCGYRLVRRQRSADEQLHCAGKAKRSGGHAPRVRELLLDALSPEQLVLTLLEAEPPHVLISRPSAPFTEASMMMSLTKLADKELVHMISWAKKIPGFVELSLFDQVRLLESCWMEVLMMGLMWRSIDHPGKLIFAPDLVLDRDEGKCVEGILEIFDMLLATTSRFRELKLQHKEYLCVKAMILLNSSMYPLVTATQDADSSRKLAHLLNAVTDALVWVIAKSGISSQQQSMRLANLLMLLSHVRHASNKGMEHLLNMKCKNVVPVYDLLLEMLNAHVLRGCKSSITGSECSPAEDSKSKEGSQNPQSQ
# Sequence of Estrogen-related receptor gamma (Homo sapiens) (P62508 whole entry, looked up, the tested form may be a part): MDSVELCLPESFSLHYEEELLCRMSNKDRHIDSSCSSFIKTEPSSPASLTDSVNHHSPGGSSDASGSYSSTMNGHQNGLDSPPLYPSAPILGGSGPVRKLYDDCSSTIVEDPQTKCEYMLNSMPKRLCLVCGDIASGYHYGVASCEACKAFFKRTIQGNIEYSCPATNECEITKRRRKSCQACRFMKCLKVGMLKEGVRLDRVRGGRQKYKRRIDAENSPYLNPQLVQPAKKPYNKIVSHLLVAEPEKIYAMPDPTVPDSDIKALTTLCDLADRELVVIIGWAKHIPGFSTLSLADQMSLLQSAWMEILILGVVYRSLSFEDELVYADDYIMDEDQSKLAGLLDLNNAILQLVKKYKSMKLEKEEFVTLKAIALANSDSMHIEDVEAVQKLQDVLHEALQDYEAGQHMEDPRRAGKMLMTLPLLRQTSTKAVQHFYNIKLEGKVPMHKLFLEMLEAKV
# Sequence of Estrogen receptor (Homo sapiens) (P03372 whole entry, looked up, the tested form may be a part): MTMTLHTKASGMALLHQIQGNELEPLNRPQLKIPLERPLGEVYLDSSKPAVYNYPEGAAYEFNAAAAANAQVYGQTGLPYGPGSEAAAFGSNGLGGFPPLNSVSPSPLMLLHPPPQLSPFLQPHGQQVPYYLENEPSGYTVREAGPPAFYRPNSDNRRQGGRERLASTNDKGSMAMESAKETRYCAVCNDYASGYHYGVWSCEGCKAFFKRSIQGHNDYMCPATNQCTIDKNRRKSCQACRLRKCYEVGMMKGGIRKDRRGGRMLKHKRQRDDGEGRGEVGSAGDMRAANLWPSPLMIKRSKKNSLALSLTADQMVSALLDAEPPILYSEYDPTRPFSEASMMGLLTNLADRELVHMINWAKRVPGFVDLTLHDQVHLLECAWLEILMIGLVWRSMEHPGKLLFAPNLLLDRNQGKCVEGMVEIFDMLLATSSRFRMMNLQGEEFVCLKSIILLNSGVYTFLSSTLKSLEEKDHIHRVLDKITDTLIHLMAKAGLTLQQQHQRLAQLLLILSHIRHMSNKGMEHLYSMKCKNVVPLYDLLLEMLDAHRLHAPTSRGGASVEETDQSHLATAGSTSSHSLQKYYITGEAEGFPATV
# Sequence of human Retinoic Acid Receptor beta (RARb), RARB (gene 5915) (P10826 whole entry, looked up, the tested form may be a part): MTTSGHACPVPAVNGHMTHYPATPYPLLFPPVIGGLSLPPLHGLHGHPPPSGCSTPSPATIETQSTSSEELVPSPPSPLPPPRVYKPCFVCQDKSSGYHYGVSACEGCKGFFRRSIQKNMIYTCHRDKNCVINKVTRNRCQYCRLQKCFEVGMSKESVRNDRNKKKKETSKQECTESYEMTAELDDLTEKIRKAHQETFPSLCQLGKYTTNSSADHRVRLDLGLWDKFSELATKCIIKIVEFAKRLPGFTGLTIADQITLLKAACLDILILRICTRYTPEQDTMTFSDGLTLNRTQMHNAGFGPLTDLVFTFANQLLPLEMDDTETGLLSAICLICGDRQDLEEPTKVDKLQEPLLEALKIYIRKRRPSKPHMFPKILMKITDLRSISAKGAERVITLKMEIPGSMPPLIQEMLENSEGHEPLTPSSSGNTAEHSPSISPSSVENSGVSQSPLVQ
smiles,measurement,setting,value
CC(C)CC(=O)O,outcome,[1],inactive
same,outcome,[2],inactive
same,outcome,[3],inactive
c1cc(N(CC2CO2)CC2CO2)ccc1Cc1ccc(N(CC2CO2)CC2CO2)cc1 (stereo not drawn),outcome,[1],inactive
same,outcome,[4],inactive
same,outcome,[5],inactive
same,outcome,[6],inactive
NC(=O)c1ccc([N+](=O)[O-])cc1Cl,outcome,[6],inactive
C=C(C)C(=O)OCCCCCC,outcome,[1],inactive
same,outcome,[7],inactive
CCCC(=O)OC/C=C(\C)CCC=C(C)C,outcome,[1],inactive
same,outcome,[2],inactive
same,outcome,[5],inactive
CO[Si](CCCNCCN)(OC)OC,outcome,[8],inactive
same,outcome,[9],inactive
same,outcome,[10],inactive
same,outcome,[11],inactive
same,outcome,[12],inactive
same,outcome,[13],inactive
same,outcome,[14],inactive
same,outcome,[15],inactive
CC(C)CC(=O)CC(C)CC(C)C (stereo not drawn),outcome,[6],inactive
same,AC50,[16],30.1 µM (active)
COC(=O)[C@]1(C)CCC[C@@]2(C)[C@H]1CC=C1C=C(C(C)C)CC[C@@H]12,AC50,[6],33 µM (active)
same,outcome,[3],inactive
same,outcome,[11],inactive
same,outcome,[12],inactive
same,AC50,[17],71.6 µM (active)
same,outcome,[18],inactive
same,AC50,[19],0.333 µM (active)
COC(=O)/C=C\C(=O)OC,outcome,[4],inactive
same,outcome,[7],inactive
same,outcome,[16],inactive
O=C(Oc1ccccc1)c1ccccc1,outcome,[7],inactive
same,outcome,[9],inactive
same,outcome,[3],inactive
same,outcome,[11],inactive
same,outcome,[12],inactive
same,AC50,[17],75.8 µM (active)
same,outcome,[18],inactive
same,outcome,[13],inactive
same,outcome,[14],inactive
same,outcome,[19],inactive
same,outcome,[15],inactive
same,outcome,[20],inactive
Cc1ccnc(N)c1,outcome,[9],inactive
same,outcome,[10],inactive
same,outcome,[20],inactive
CCCOCCC,outcome,[1],inactive
same,outcome,[9],inactive
same,outcome,[3],inactive
CCc1cc(C(N)=S)ccn1,outcome,[20],inactive
CN(C)c1ccc(C(c2ccccc2)c2ccc(N(C)C)cc2)cc1,outcome,[5],inactive
same,outcome,[7],inactive
same,AC50,[16],7.46 µM (active)
[O-][n+]1ccc(Cl)cc1,outcome,[6],inactive
same,outcome,[9],inactive
CCCCCCC1CCCC(=O)O1 (stereo not drawn),outcome,[4],inactive
CC/C=C\CCO,outcome,[7],inactive
same,outcome,[11],inactive
same,outcome,[12],inactive
same,outcome,[17],inactive
same,outcome,[18],inactive
same,outcome,[15],inactive
same,outcome,[20],inactive
CCC(C)(CCC(C)C)C(=O)O (stereo not drawn),outcome,[4],inactive
same,outcome,[5],inactive
same,outcome,[9],inactive
same,outcome,[10],inactive
same,outcome,[19],inactive
same,outcome,[15],inactive
Cc1cccnc1,outcome,[5],inactive
same,outcome,[7],inactive
same,outcome,[16],inactive
same,outcome,[11],inactive
same,outcome,[12],inactive
same,outcome,[18],inactive
same,outcome,[13],inactive
same,outcome,[14],inactive
same,outcome,[15],inactive
OCCc1ccccn1,outcome,[5],inactive
same,outcome,[8],inactive
Clc1ccccn1,outcome,[6],inactive
same,outcome,[3],inactive
same,outcome,[20],inactive
CCCc1c(OCCCCc2nn[nH]n2)ccc(C(C)=O)c1O,outcome,[1],inactive
same,outcome,[2],inactive
same,outcome,[6],inactive
same,outcome,[20],inactive
CC1=C(CC(=O)O)c2cc(F)ccc2/C1=C\c1ccc(S(C)=O)cc1 (stereo not drawn),outcome,[20],inactive
Cc1cc(C)c(S(=O)(=O)O)cc1N=Nc1cc(S(=O)(=O)O)c2ccccc2c1O,outcome,[11],inactive
same,outcome,[12],inactive
same,outcome,[17],inactive
same,outcome,[18],inactive
same,outcome,[13],inactive
same,outcome,[14],inactive
same,outcome,[19],inactive
same,outcome,[15],inactive
CCO[Si](CCCN)(OCC)OCC,outcome,[1],inactive
same,outcome,[4],inactive
same,outcome,[5],inactive
same,outcome,[7],inactive
same,outcome,[6],inactive
same,outcome,[8],inactive
same,outcome,[13],inactive
same,outcome,[14],inactive
same,outcome,[19],inactive
COCCCN,outcome,[1],inactive
